Test results reported in PubChem BioAssay AID1461 (National Center for Advancing Translational Sciences (NCATS), 2008).
About 2,300 (1%) of roughly 220,000 compounds were called active. Entries that show only a call come without a potency. About 6% were inconclusive and are not listed. The call rests on the fitted dose curve; in most records, active means well fitted inhibition curve with a large enough effect; inconclusive means small, poorly fitted or top-dose-only effect, or effect the other way; inactive means no such curve, though single readings can be large or run the other way. Only a selection was taken, and actives are over-represented in it overall.

biological target: Neuropeptide S receptor (Homo sapiens) (UniProt Q6W5P4); assay: qHTS Assay for Antagonists of the Neuropeptide S Receptor: cAMP Signal Transduction; conditions: CHO-NPSR cells, cAMP TR-FRET, antagonist mode; series mostly up to 38.3 µM; further: nearly all actives have a fitted effect of over 50% in size
Potency means the concentration at half of the fitted maximal effect.

Neuropeptide S receptor (Homo sapiens), sequence (Q6W5P4 whole entry, looked up): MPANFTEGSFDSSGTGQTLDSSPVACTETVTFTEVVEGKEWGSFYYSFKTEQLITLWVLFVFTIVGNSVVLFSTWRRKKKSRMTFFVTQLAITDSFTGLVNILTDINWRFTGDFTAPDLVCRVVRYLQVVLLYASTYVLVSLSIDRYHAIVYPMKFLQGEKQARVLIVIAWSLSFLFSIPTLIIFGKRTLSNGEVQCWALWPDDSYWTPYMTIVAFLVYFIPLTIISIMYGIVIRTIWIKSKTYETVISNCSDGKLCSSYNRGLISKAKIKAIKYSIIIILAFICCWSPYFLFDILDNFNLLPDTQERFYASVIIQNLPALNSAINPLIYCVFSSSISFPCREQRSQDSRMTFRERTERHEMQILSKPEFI

SMILES | Potency | activity change, negative = inhibition
Cc1cccc(NC(=O)c2cc([N+](=O)[O-])ccc2N2CCN(C)CC2)c1 | inactive | 
COc1ccc(C2/C(=C(/O)c3ccccc3)C(=O)C(=O)N2c2ncccn2)cc1OC (stereo not given) | inactive | 
O=C(NC(Nc1nc2ccc([N+](=O)[O-])cc2s1)(C(F)(F)F)C(F)(F)F)c1ccccc1 | 3.98 µM (active) | 
CC1=CC2=NC(=O)/C(=C/c3coc4ccccc4c3=O)C(=N)N2O1 | inactive | 
Cc1cccc2c1-c1sc(C(=O)NCCCN3CCc4ccccc4C3)cc1CO2 | inactive | 
CCOC(=O)CC1C(=O)NCCN1C(=O)COc1ccc(Br)cc1C (stereo not given) | inactive | 
Cn1c(SCC(=O)N2CCOCC2)nnc1-c1ccc2ncccc2c1 | inactive | 
O=C(Nc1ccccc1)/C(=C/c1ccc([N+](=O)[O-])cc1)NC(=O)c1ccccc1 | inactive | 
COc1ccc(CCNC(=O)C(Sc2ccccn2)c2ccccc2)cc1OC (stereo not given) | inactive | 
Cc1cccn2c(=O)c(/C=C3\SC(=S)N(CC(C)C)C3=O)c(NCCCOC(C)C)nc12 | inactive | 
O=C(Nc1cccc(Cl)c1)c1cc([N+](=O)[O-])ccc1N1CCN(CCO)CC1 | 10 µM (active) | 
COc1cccc(Nc2nc(N)c([N+](=O)[O-])c(NCc3ccco3)n2)c1 | inactive | 
CC(=O)Nc1nc2ccccc2n1Cc1ccc(C)cc1 | inactive | 
C/C(=N/NC(=O)CC(=O)N/N=C(\C)c1ccc([N+](=O)[O-])cc1)c1ccc([N+](=O)[O-])cc1 | inactive | 
COc1ccc(Br)c2c1C(=O)CC2 | inactive | 
COc1ccc2cc1Oc1ccc(cc1)C[C@H]1c3cc(c(OC)cc3CCN1C)Oc1c(O)c(OC)cc3c1[C@H](C2)N(C)CC3 | inactive | 
Oc1[nH]c2ccc(Br)cc2c1N=Nc1nn[nH]n1 | inactive | 
CC(C)OP(=O)(OC(C)C)C(Nc1ccccc1)c1cccc([N+](=O)[O-])c1 (stereo not given) | inactive | 
Cc1cccc(-[n+]2c(-c3cccc(Br)c3)[nH]c3nc4ccccc4nc32)c1 | 10 µM (active) | 
O=C(C[n+]1ccc2c(c1)nnn2-c1ccccc1)c1ccc(Cl)cc1 | inactive | 
Cn1nnc(NC(=S)NC(=O)c2ccccc2)n1 | inactive | 
O=C(Nc1ccccc1Cl)/C(Cl)=C(\Cl)S(=O)c1ccccc1 (stereo not given) | 7.94 µM (active) | 
Cc1cccn2c(CNCC(C)Oc3cccnc3)c(C(=O)N3CCOCC3)nc12 (stereo not given) | inactive | 
O=C(NCc1cccs1)c1cc(-c2ccccn2)nc2ccc(Br)cc12 | 10 µM (active) | 

SMILES | Potency | activity change, negative = inhibition
CC(=O)c1cc(NC(=O)c2ccccc2)c(=O)oc1/C=C/N(C)C | 10 µM (active) | 
Cn1c(CO)cnc1SCc1ccccc1 | inactive | 
COC(=O)c1cc(NC(=O)c2ccco2)ccc1N1CCOCC1 | inactive | 
Cc1sc(NC(=S)NC(=O)c2cccs2)nc1-c1ccc(CC(C)C)cc1 | 12.6 µM (active) | 
CN(c1ccccn1)c1ncnc2[nH]ncc12 | inactive | 
C/C=C(\C)C(=O)N1CC2(CC(c3cccc(NC(=O)CCCCC)c3)=NO2)C[C@@H]1C(N)=O (stereo not given in full) | inactive | 
CC1=NNC(=O)C1CCC(=O)N/N=C(\C)c1ccc(Cl)cc1 (stereo not given) | inactive | 
COc1ccc(C2/C=C\CN(S(=O)(=O)c3cccs3)CC(=O)N2Cc2ccc(F)cc2)cc1 (stereo not given) | inactive | 
COc1cc2nc(Cl)nc(NCCO)c2cc1OC | inactive | 
O=C(Nc1cccnc1Oc1ncnc2cc(Cl)ccc12)c1ccc(F)cc1 | inactive | 
CCCc1ccc(OCc2ccc(C(=O)N/N=C/c3cccc([N+](=O)[O-])c3)o2)c(OC)c1 | 10 µM (active) | 
Cc1ccccc1OCC(=O)Nc1ccc(N2CCN(C(=O)C(C)C)CC2)c(Cl)c1 | 12.6 µM (active) | 
COc1cc(C(CCN2CCN(c3ccccc3)CC2)c2c(OC)cc(OC)c3ccc(=O)oc23)cc(OC)c1OC (stereo not given) | 10 µM (active) | 
COc1ccc(NC(=S)Nc2ccccc2Cl)cn1 | inactive | 
CC1(C)Cc2nc3sc4c(SCC(=O)NC(c5ccccc5)c5ccccc5)ncnc4c3cc2CO1 | 1.26 µM (active) | 
Cn1cc(S(=O)(=O)NC(c2ccccc2)c2ccccc2)c(=O)n(C)c1=O | inactive | 
Cc1ccc(C)c(S(=O)(=O)N2CC(=O)Nc3ccccc32)c1 | inactive | 
N#CC1=C(SCc2ccccc2)NC(=O)C(C#N)C12CCCC2 (stereo not given) |  | 3.01% [at 46.1 µM] (inactive)
Cc1cccc2cc(CN(Cc3nnnn3Cc3ccccc3)C3CCCC3)c(=O)[nH]c12 |  | -29.8% [at 46.1 µM] (inactive)
Cc1ccc2nc(-c3cccc(Br)c3)cc(C(=O)Nn3cnnc3)c2c1 | inactive | 
COc1ccccc1C1/C(=C(/O)c2ccc(OC(C)C)cc2)C(=O)C(=O)N1c1cc(C)on1 (stereo not given) | inactive | 
CC(NCc1ccccc1OC1CCCC1)c1ccccc1 (stereo not given) | inactive | 
CCOC(=O)NNc1cc(C(F)(F)F)ccn1 | inactive | 
CC(=O)NCc1ccc(S(=O)(=O)NC2CCN(Cc3ccccc3)CC2)cc1 | inactive | 

SMILES | Potency | activity change, negative = inhibition
CCOC(=O)c1ccc(NC(=O)c2nc[nH]c2C(=O)N[C@@H](CCCCNC(=O)OC(C)(C)C)C(=O)OC(C)(C)C)cc1 | inactive | 
CCOc1ccc(/C(O)=C2\C(=O)C(=O)N(c3ccc(OC)cc3)C2c2ccccc2[N+](=O)[O-])cc1 (stereo not given) | inactive | 
CCC(C)N1C(=S)SC(C)(C)C1N(O)C(=O)NC1CCCCC1 (stereo not given) | inactive | 
COc1ccc(/C(O)=C2\C(=O)C(=O)N(Cc3ccco3)C2c2ccc(OC)cc2OC)cc1 (stereo not given) | inactive | 
COc1ccc(Nc2cc(Cl)ccc2C(=O)O)cn1 | inactive | 
CC(C)=CCc1c(O)c(CC=C(C)C)c2occ(-c3ccc(O)cc3)c(=O)c2c1O | inactive | 
CC(=O)Nc1ccc(NC(=O)CSc2ncnc3c2cnn3Cc2ccccc2)cc1 | inactive | 
CC(C)Cn1c(N)c(C(=O)NCc2cccs2)c2nc3ccccc3nc21 | 12.6 µM (active) | 
O=C(Cn1cnc2cc([N+](=O)[O-])ccc2c1=O)NC(=O)NCc1ccccc1 | inactive | 
CS(=O)(=O)c1sc(C(=O)NC(=S)Nc2ccc(OC(F)(F)F)cc2)c2c1C=CCC2 | inactive | 
O=C(Nc1ccccc1)O/N=C1/CCCc2occc21 | inactive | 
CCCn1c(=NC(C)=O)c(C(=O)OCC)cc2c(=O)n3ccccc3nc21 | inactive | 
O=S(=O)(NCc1ccco1)c1cnc(Cl)c(Cl)c1 |  | 25.6% [at 7.67 µM] (inactive)
Cc1ccc(-c2csc(NC(=O)c3cccs3)n2)cc1 | inactive | 
CC(C)(C)c1ccc(CCC2OCC(CN3CCOCC3)O2)cc1 (stereo not given) | inactive | 
O=c1[nH]nc(SCCS(=O)(=O)c2ccc(F)cc2)n1-c1ccccc1C(F)(F)F | inactive | 
CCC(=O)/C(=C(/O)c1ccccc1)c1nc2ccccc2[nH]1 | inactive | 
CCN1CCN(c2ccc([N+](=O)[O-])cc2C(=O)c2ccc(Cl)cc2)CC1 | inactive | 
Cc1ccc(CSCC(N)C(=O)O)cc1 (stereo not given) | inactive | 
CCCN(CCC)S(=O)(=O)c1ccc(C(=O)N2CC3CCC(CC3)C2)cc1 | inactive | 
COc1ccc(S(=O)(=O)Nc2ccc(O)c(Sc3nc4ccccc4s3)c2)cc1 | inactive | 
COc1ccc(CN2CCOC2=O)cc1OC | inactive | 
